# Data published in PMC4336329 (PLoS ONE, 2015).
# The whole screen tested about 310,000 compounds, of which about 14,000 (4.5%) showed an effect of 50% or more. Effects have a minus sign here. Many of the other results were omitted from the sample, so strong results are more common in it than they were.
# Target: human ether-à-go-go-related gene (hERG) potassium channel (human, UniProt Q12809)
# Experiment: primary screen, population patch clamp on CHO cells stably expressing hERG; higher = less effect of the substance
# 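Also: peak tail current of the secondary pulse compared with the same well before compound.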
# human ether-à-go-go-related gene (hERG) potassium channel, sequence (Q12809 whole entry, looked up): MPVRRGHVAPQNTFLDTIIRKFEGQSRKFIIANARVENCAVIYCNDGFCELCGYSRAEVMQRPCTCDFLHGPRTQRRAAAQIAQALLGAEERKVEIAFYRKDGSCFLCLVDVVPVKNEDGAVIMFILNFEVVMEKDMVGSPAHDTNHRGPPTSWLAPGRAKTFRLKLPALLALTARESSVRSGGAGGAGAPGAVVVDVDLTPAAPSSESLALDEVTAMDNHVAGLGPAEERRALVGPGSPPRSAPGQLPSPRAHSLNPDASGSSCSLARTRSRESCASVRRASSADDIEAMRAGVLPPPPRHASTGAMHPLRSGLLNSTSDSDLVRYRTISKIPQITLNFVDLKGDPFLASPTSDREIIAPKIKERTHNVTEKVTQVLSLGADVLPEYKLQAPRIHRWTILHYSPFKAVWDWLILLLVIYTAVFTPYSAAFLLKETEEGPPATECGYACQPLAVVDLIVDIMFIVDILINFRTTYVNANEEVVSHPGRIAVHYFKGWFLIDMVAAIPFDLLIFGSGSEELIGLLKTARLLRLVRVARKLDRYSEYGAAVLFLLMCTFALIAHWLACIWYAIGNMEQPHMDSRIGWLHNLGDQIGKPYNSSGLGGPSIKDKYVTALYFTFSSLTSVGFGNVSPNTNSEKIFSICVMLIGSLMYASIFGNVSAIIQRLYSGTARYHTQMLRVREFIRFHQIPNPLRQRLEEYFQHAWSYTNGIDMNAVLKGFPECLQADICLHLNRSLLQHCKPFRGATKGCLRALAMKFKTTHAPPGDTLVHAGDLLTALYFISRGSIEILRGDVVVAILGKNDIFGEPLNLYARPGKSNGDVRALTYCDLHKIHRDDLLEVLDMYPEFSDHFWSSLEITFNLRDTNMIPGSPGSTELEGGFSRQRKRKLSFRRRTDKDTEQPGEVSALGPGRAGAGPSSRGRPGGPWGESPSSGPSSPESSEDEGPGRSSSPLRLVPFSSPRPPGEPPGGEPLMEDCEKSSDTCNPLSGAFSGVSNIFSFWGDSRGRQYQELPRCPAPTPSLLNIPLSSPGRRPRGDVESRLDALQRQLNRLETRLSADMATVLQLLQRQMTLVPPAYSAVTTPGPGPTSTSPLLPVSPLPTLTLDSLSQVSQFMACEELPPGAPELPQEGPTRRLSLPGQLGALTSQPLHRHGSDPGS
row,SMILES,"hERG current change (%, negative = inhibition) at 10uM"
1,COc1ccc(CN2CCN(C(=O)c3ccc(F)cc3)CC2)c(OC)c1.O=C(O)C(=O)O,-44.3%
2,CCC1C(=O)CC(c2ccc([N+](=O)[O-])cc2)NC1c1ccc([N+](=O)[O-])cc1 (stereo not shown),-76.3%
3,Cc1ccc2nc3c(c(Nc4ccc(O)cc4)c2c1)CCC3.Cl,-21.2%
4,CC(C)(C)OC(=O)NC(Cc1ccccc1)C(=O)O (stereo not shown),-50.5%
5,CCN(CC)S(=O)(=O)c1ccc2c(c1)N(CC(=O)N(CCc1ccncc1)C(C)C)C(=O)CO2,-53.3%
6,NNC(=O)c1n[nH]c2c1CC(C1CCCCC1)CC2 (stereo not shown),10.8%
7,c1ccc2c(CNc3ccc(CNc4ncn[nH]4)cc3)cccc2c1,1.99%
8,CC(=O)N1CCc2cc(S(=O)(=O)CCC(=O)N3CCN(c4ccccc4)CC3)ccc21,7.15%
9,CCn1cc2nc(SCC(=O)Nc3ccc(OC)cc3OC)n(Cc3ccc(OC)cc3)c(=O)c2n1,1.42%
10,O=C(Nc1ccc(Cl)c(Cl)c1)Nc1ccccn1,2.95%
11,CCOc1ccc(C(=O)C(C)OC(=O)Cn2c(C)csc2=O)cc1 (stereo not shown),-60.1%
12,Cc1nn(C(=O)c2cccnc2)c(C)c1C,0.855%
13,CCC(C)Sc1ccc([C@H]2N[C@@](C)(C(=O)OC)[C@H]3C(=O)N(CC)C(=O)[C@@H]23)cc1.O=C(O)C(F)(F)F (stereo partly shown),7.25%
14,COC(=O)c1ccc(/C=N/Nc2nc3ccccc3[nH]2)cc1,11.4%
15,Clc1c(-c2nnc3n2CCCCC3)sc2ccccc12,-13.9%
16,CCC(C)[C@H](NC(=O)[C@@H]1Cc2ccccc2CN1)C(=O)NCc1ccc(OC)cc1 (stereo partly shown),-32.7%
17,COc1cc(CC(=O)NNC(=O)c2cc(C)oc2C)cc(OC)c1OC,24.1%
18,COc1ccc(CCNC(=O)CCn2c(=O)c3ccccc3n(CC(=O)NCC3CCCO3)c2=O)cc1OC (stereo not shown),8.86%
19,COc1ccc(C2=NN(C(C#N)c3ccc(OC)c(OC)c3)C(c3ccccc3)C2)cc1 (stereo not shown),23.8%
20,COc1ccccc1N1CCN(CCCCOc2cccc3ccccc23)CC1.Cl,-32.8%
21,CN(CC(=O)Nc1ccccc1Br)C(=O)c1cc2c(s1)CCCCC2,-1.74%
22,COc1ccc2[nH]c(=O)c(CN(CCc3ccccc3)Cc3nnnn3CC3CCCO3)cc2c1 (stereo not shown),-53.4%

row,SMILES,"hERG current change (%, negative = inhibition) at 10uM"
1,COc1ccc(/C=C/C(=O)Oc2ccc(C)cc2)cc1,-14.4%
2,O=C(CN1CCN(S(=O)(=O)N2CCCCCC2)CC1)Nc1cc(Cl)ccc1Cl,7.48%
3,O=C(c1ccc(Cn2cc(Cl)c([N+](=O)[O-])n2)cc1)N1CCN(Cc2ccccc2)CC1,-12.5%
4,O=C(NCC(=O)N(Cc1ccco1)C(C(=O)NC1CCCC1)c1ccncc1)c1cccs1 (stereo not shown),-0.29%
5,C=CCOc1ccc2ccccc2c1CNn1cn[nH]c1=S,-8.17%
6,O=C(NCCc1ccccc1)c1cccc(S(=O)(=O)N2CCCCC2)c1,5.18%
7,Cc1ccccc1C1c2[nH]c3ccccc3c2CCN1C(=O)c1ccc(=O)n(C)n1 (stereo not shown),-10.6%
8,c1ccc(-c2ncc3ccccn23)cc1,-3.24%
9,COC(=O)c1cc(C(=O)OC)n(Cc2ccc(F)cc2)n1,-12.9%
10,O=C(CSc1ccccn1)NCc1ccc2c(c1)OCO2,3.5%
11,CC(C)Oc1ccc(S(=O)(=O)N2CCOCC2)cc1NC(=O)c1cc([N+](=O)[O-])ccc1N1CCOCC1,-45.7%
12,Cl.O=C(O)CCCCCNc1nc(-c2ccccc2)nc2ccccc12,3.35%
13,O=C(O)c1ccc(N/N=C/c2ccc(-c3ccc(Cl)cc3Cl)o2)cc1,10.7%
14,O=C(O)c1c2c(nc3ccc(Cl)cc13)CCC2,4.39%
15,O=C(NCc1ccc2c(c1)OCO2)Nc1ccc(Cl)cc1,5.12%
16,CC(=O)c1cccc(NC(=O)C(C)N2CCc3ccccc3C2)c1 (stereo not shown),4.43%
17,Cc1ccc(CCNC(=O)C2CCN(S(=O)(=O)c3ccc4c(c3)NC(=O)CO4)CC2)cc1,-1.82%
18,CCN(C(=O)COc1ccccc1C(=O)NCc1ccccc1)C1CCS(=O)(=O)C1 (stereo not shown),-22.1%
19,CN(Cc1ccccc1)Cc1c(O)ccc2ccccc12,7.65%
20,Cc1ccc(S(=O)(=O)c2cc3c(=O)n4ccccc4nc3n(CCc3ccccc3)c2=N)cc1,5.39%
21,COc1ccc(N2CCN(C(=O)CCS(=O)(=O)c3cccc4nsnc34)CC2)cc1,-23.9%
